Structures can show the parent of a compound that is named as a salt. Screen size: about 5,800 compounds; about 620 (11%) showed activity. The sample as a whole holds a higher share of actives than the screen did. Values without a mark were called inactive.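 The calls were made as follows: active = score above a cut-off or among the top three wells of a plate; in these data no inactive exceeds 0.85.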
Tested on: primary human hepatic stellate cells (donor 1)
Assay: scaled lipid accumulation score (0 = DMSO-like, 1 = nortriptyline-like); higher = stronger HSC inactivation (lipid re-accumulation), active = hit call of the paper
Details: 48 h
[1] = library stock concentration: 1 mM
[2] = library stock concentration: 10 mM
[3] = library stock concentration: 400 uM
[4] = library stock concentration: 2 mM
[5] = library stock concentration: 3.33 mM

`CCCCCCCCCCCCCCCCCC(=O)N[C@H]1CCOC1=O` [N-octadecanoyl-L-Homoserine lactone] was tested, and the “scaled lipid accumulation score” value [1] was at most 0.

With `CCCCN1C[C@H](O)[C@@H](O)[C@H](O)[C@H]1CO` [Miglustat] the “scaled lipid accumulation score” value (library stock concentration: 9.1 mM) was at most 0.

`Nc1nc(Nc2ccccc2)nc2c1ncn2[C@@H]1O[C@H](CO)[C@@H](O)[C@H]1O` was tested, and the “scaled lipid accumulation score” value [2] was at most 0.

With `CS(=O)(=O)O.Cc1ccc(NC(=O)c2ccc(CN3CCN(C)CC3)cc2)cc1Nc1nccc(-c2cccnc2)n1` the “scaled lipid accumulation score” value [2] was 1.08 (active).

In the case of `Cc1ccc(NC(=O)c2ccc(CN3CCN(C)CC3)cc2)cc1Nc1nccc(-c2cccnc2)n1`, the “scaled lipid accumulation score” value [3] was 0.022, the “scaled lipid accumulation score” value [4] was at most -0.005 and the “scaled lipid accumulation score” value [2] was 0.628.

With `Cc1ccc(NC(=O)c2ccc(CN3CCN(C)CC3)cc2)cc1Nc1nccc(-c2cccnc2)n1` [Imatinib] the “scaled lipid accumulation score” value (library stock concentration: 80 uM) was at most 0, the “scaled lipid accumulation score” value [3] was at most 0 and the “scaled lipid accumulation score” value [4] was 0.049.

In the case of `CS(=O)(=O)O.Cc1ccc(NC(=O)c2ccc(CN3CCN(C)CC3)cc2)cc1Nc1nccc(-c2cccnc2)n1` [Imatinib Mesylate (STI571)], the “scaled lipid accumulation score” value [2] was 1.1 (active).

For `Cc1ccc(NC(=O)c2ccc(CN3CCN(C)CC3)cc2)cc1Nc1nccc(-c2cccnc2)n1` [Imatinib Mesylate (STI571)], the “scaled lipid accumulation score” value [5] was 0.259.

In the case of `Cc1ccc(NC(=O)c2ccc(CN3CCN(C)CC3)cc2)cc1Nc1nccc(-c2cccnc2)n1` [Imatinib (STI571)] [listing 1 of 2 here], the “scaled lipid accumulation score” value [5] was 0.133.

In the case of `Cc1cc(-c2ccc(CC(=O)Nc3ccc(-c4cccnc4)cc3)cc2)ccn1`, the “scaled lipid accumulation score” value [5] was 0.089 and the “scaled lipid accumulation score” value [2] was 0.262.

With `CS(=O)(=O)O.Cc1ccc(NC(=O)c2ccc(CN3CCN(C)CC3)cc2)cc1Nc1nccc(-c2cccnc2)n1` [Imatinib] the “scaled lipid accumulation score” value [2] was 0.969 (active).

With `Cc1ccc(NC(=O)c2ccc(CN3CCN(C)CC3)cc2)cc1Nc1nccc(-c2cccnc2)n1` [Imatinib (STI571)] [listing 2 of 2 here] the “scaled lipid accumulation score” value [2] was 0.92 (active).

In the case of `CCCCC/C=C\C/C=C\C/C=C\CCCCCCC(=O)O` [Dihomo-gamma-linolenic acid], the “scaled lipid accumulation score” value [1] was at most -0.021.

With `CCCCC/C=C\C/C=C\C/C=C\CCCCCCC(=O)O` [Dihomo-.gamma.-Linolenic Acid] the “scaled lipid accumulation score” value [1] was 0.003.

In the case of `CCCCC(CC)COC(=O)CC(C(=O)OCC(CC)CCCC)S(=O)(=O)O` (configuration not stated), the “scaled lipid accumulation score” value [2] was at most 0.

In the case of `CCCCC[C@H](O)/C=C/[C@H]1[C@H](O)CC(=O)[C@H]1C/C=C\CCCC(=O)OC(C)C` [8-iso Prostaglandin E2 isopropyl ester], the “scaled lipid accumulation score” value [1] was at most 0.

For `CC/C=C\C/C=C\C/C=C\C/C=C\C/C=C\C/C=C\CCC(=O)O[C@H](COCCCCCCCCCCCCCCCC)COP(=O)([O-])OCC[N+](C)(C)C` [Docosahexaenoyl PAF C-16], the “scaled lipid accumulation score” value [1] was at most 0.
